# Assay results published in article PMC12136788.
# Residue numbers refer to the chain shown, from its start. In all, about 5,800 sequences were measured (“enrichment r”: median about 0.54, highest 2% from about 16 on). The entries come from a sample that favours the highest values as a whole.
# B1: chr22:45843749:45843850:+|3pUTR|ENSG00000130638|msi1|FALSE|unique (ssRNA)
# RNA: GGGAGUUCUACAGUCCGACGAUCAAAUUGCAAGUGUUUGAAGAUUUAUAAGUACAAAUUUGGGAACAUACAAAUCUUUUAGGUAGUAGAGUUUAACGUGUAUAAGCUAAAAGUGAAAGUAACUGAGUGUUCUCUUGUUUCUUUCAACAGAGGAUUGAGCAUCA
# B2: chr4:25747873:25747886:-|3pUTR|ENSG00000091490|msi1_unk|FALSE|overlapping (ssRNA)
# RNA: GGGAGUUCUACAGUCCGACGAUCUAGCAGUUAUAAGGCACCUUGAAAUAAAUUGUUUGUGCCUGGAAAUGCAGGGAGGGCAAUAGCUUUGUAAAUUGGUUUACAUUUUUCUCCUUGAAUUUUUCUAGGGUCCUAGUGCUUCCGCAACAGAGGAUUGAGCAUCA
# B3: ENSG00000107863:be:win_3601|CDS|ENSG00000107863|bound_else_gene|NA|bound_elsewhere_windowed (ssRNA)
# RNA: GGGAGUUCUACAGUCCGACGAUCAAGGGAAUGGCUGAUAUUGAUAUACAAGAUGAUAAAUGGCGAGAUUUGAAUGUGAUAAGCAGUUUACUAAAAUCCUUCUUCAGAAAACUCCCUGAGCCUCUCUUCACAAAUGAUAAAUAUCAACAGAGGAUUGAGCAUCA
# B4: chr6:52502144:52502313:-|3pUTR|ENSG00000065308|msi1|total|mutant (ssRNA)
# RNA: GGGAGUUCUACAGUCCGACGAUCUCAGCCAUUCACAAGCAUUCAAAACCAAACCAAACAGCAGUUCAUAUACCUGCCUGAGACCGGCUGGUCCUCACCUCCAGAGCCAGCCAGCCCCGUCAGGGGCCAAACUUACUACCUUGACAACAGAGGAUUGAGCAUCA
# B5: chr10:119917856:119917957:+|CDS|ENSG00000107651|unk|total|mutant (ssRNA)
# RNA: GGGAGUUCUACAGUCCGACGAUCUAAGAAAAUCACUUUGCCAAGUAUUGGUCGAUUUCGUCACUUUACCAAUGAAACUUUGCCCGAUAUUUUAUUUUAUAACAGCCCCACCUACUGUCAGACAAUUGUGGAAAAAGCCGGAAUCAACAGAGGAUUGAGCAUCA
# B6: chr12:98549999:98550103:+|3pUTR|ENSG00000120802|unk|total|mutant (ssRNA)
# RNA: GGGAGUUCUACAGUCCGACGAUCUGUUUCCCAUACUGUUUUCAGCCUUUUGUUUAUAAUCCGAAAUUGUGAGAAGCUUCAUUCCGUGUUUAAAAAUGUGGGGAGAUAAAUCAGACUUAACAUGUAUGUAAGAUCAAUUCACUUCAACAGAGGAUUGAGCAUCA
# B7: ENSG00000198856:stop:overlap|stop_codon|ENSG00000198856|stop_codon|NA|stop_codon (ssRNA)
# RNA: GGGAGUUCUACAGUCCGACGAUCUGAGUUUUUUCAUGGCUAGAGUAUUCAUGAGAAUGAAACUGCCGGGCUAUCUGAUGGGUUAGAGUGCCUUUGAGAAGAAAUCAGUGGAUACUGGAUUUGCUCCUGUCAAUGAAGUUUUAACAACAGAGGAUUGAGCAUCA
# B8: ENSG00000064393:stop:overlap|stop_codon|ENSG00000064393|stop_codon|NA|stop_codon (ssRNA)
# RNA: GGGAGUUCUACAGUCCGACGAUCUCUCCCUGGAGAGUGGUUUUCCUGCUUUUCUGCUGCUAGAAAUGUUGCUGUAUGGGAGCUAGUACAAUAGAAAGUGCCCAGUGACUGCAGGCGACCCUUACCGAGGAUUUUAUUCAAGUACAACAGAGGAUUGAGCAUCA
# B9: chr2:167954955:167954998:-|3pUTR|ENSG00000198648|msi1_unk|FALSE|overlapping (ssRNA)
# RNA: GGGAGUUCUACAGUCCGACGAUCGUUGUAUUUAGAAAUUAAUAUACUUAUAAAAUUAAGAUUUAUUAGCCAAACUUGAAUUCUAGUUUUAAAACUGACUGUGAAUUUUAUUUUUCAUAUAUUUAUGCAUUACACACCUUAGCUCAACAGAGGAUUGAGCAUCA
# B10: chr1:150220393:150220494:-|3pUTR|ENSG00000143401|msi1_unk|FALSE|overlapping (ssRNA)
# RNA: GGGAGUUCUACAGUCCGACGAUCAUUGUAUGUAGAGAAAAAUUUUCAUUGACUCCCAUUGUGGAAUUCCCUAGCAAUUUAUUUAGACUUAAUUUUUUAAAUUCAAGCUUACUGUAUUAGUCAUUUUUAGCCCAUAAUUAAAACCAACAGAGGAUUGAGCAUCA
# B11: chr12:98549999:98550103:+|3pUTR|ENSG00000120802|unk|FALSE|unique (ssRNA)
# RNA: B6 RNA with C60U, C61A, C83U, C84A
# B12: chr12:909583:909684:+|3pUTR|ENSG00000060237|unk|FALSE|bound_elsewhere (ssRNA)
# RNA: GGGAGUUCUACAGUCCGACGAUCUAGCUCUGUCCUUUACUUAUUGAGACACUUUAACUUUUUCCUUUGUAUUUCCAUUGUAUUAGAUAAAUAAAUGUGAAUGUAAAAUUGUAUAAAUUACUGUACUUGAAUACUUCUGUUUCCCAACAGAGGAUUGAGCAUCA
# B13: chr1:150220393:150220494:-|3pUTR|ENSG00000143401|msi1_unk|total|mutant (ssRNA)
# RNA: B10 RNA with U32C, A33C, U71C, A72C, U83C, A84C, U117C, A118C, U127C, A128C
# B14: chr12:104760787:104760888:+|3pUTR|ENSG00000171310|unk|FALSE|unique (ssRNA)
# RNA: GGGAGUUCUACAGUCCGACGAUCUUCUUUUCUAAUGGCAUUGAAACUUUAAAAAAAAUGGAUUCAACUGUUUUUGCAGAAUGUAGAAAGUAUUCUGUGUCCUUGGUUAAAGAAAUCCACUUGUGAAGUGUGCCUGGAAAAUGACAACAGAGGAUUGAGCAUCA
# B15: chr8:100287602:100287712:-|CDS|ENSG00000034677|unk|total|mutant (ssRNA)
# RNA: GGGAGUUCUACAGUCCGACGAUCUGUGUGGAUUGCUUACGACAAUAUUUAAGGACCGAAAUCUCUGAAAGCAGAGUUAAUAUCCGUUGCCCAGAAUGUACUGAACGGUUUAAUCCCCAUGAUAUUCGCUUGAUAUUAAGUGAUCAACAGAGGAUUGAGCAUCA
# B16: chr12:104760787:104760888:+|3pUTR|ENSG00000171310|unk|total|mutant (ssRNA)
# RNA: B14 RNA with U83C, A84C
# B17: chr8:100287602:100287712:-|CDS|ENSG00000034677|unk|FALSE|unique (ssRNA)
# RNA: B15 RNA with C55U, C56A, C83U, C84A
# Target: MSI1 full-length (mouse, UniProt Q61474 1-362)
# Sequence (Q61474 whole entry): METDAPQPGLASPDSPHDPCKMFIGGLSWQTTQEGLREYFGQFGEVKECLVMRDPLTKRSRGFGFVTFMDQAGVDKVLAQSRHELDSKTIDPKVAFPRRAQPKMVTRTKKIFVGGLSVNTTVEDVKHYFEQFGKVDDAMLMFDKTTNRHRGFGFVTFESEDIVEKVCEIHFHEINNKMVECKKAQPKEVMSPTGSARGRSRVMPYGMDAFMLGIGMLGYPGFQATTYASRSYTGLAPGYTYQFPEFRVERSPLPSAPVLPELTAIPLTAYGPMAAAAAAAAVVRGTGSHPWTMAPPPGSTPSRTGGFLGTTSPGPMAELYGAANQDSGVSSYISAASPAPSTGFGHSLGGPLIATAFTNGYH
# Assay: nsRBNS (natural sequence RNA bind-n-seq); RBNS binding buffer (assumed for nsRBNS): 25 mM Tris pH 7.5, 150 mM KCl, 3 mM MgCl2, 0.01% Triton X-100, 500 ug/ml BSA, 20 U/ml SUPERase-In, 4 C; UNK is unkempt and MSI1 is Musashi-1; names of the RNAs are library labels; protein concentration not given here; high values mean tight binding
row,Binder,binding signal [enrichment R]
1,B1,7.75
2,B2,1.14
3,B3,0.64
4,B4,0.877
5,B5,0.52
6,B6,0.426
7,B7,16.4
8,B8,0.605
9,B9,9.9
10,B10,61.8
11,B11,27.3
12,B12,13.1
13,B13,2.27
14,B14,0.433
15,B15,0.307
16,B16,0.231
17,B17,22.4
